Screening data from PubChem.
FMDV inh: High Throughput Screening for Foot and Mouth Disease Virus Antivirals. 410,000 compounds, 1.2% hits. FMDV antiviral cell-based qHTS. Potency, µM (doses to about 57.9 µM), without a hit: at the highest dose activity change, negative = inhibition, most hits filed as inhibitors; calls by dose curve; tested in HEK293T cells; also: read-out not given here; potency is read from the fitted curve at half-maximal effect; nearly all actives have a fitted effect of over 45% in size
Vaccinia mCherry: qHTS for Stage-Specific Inhibitors of Vaccinia Orthopoxvirus: mCherry Reporter Primary qHTS; 310,000 compounds, 0.63% hits; Vaccinia virus mCherry reporter infection, fluorescence; Potency, µM (series often up to 36.5 µM), inactives show at the highest dose activity change, negative = inhibition, most hits filed as inhibitors; calls by dose curve; tested in A549 cells; also: potency is read from the fitted curve at half-maximal effect; nearly all actives have a fitted effect of over 35% in size
HCV inh: qHTS Assay for Inhibitors of Hepatitis C Virus (HCV). Huh7.5.1 HCVcc-Cre infection, luciferase reporter, 44 h. Potency, µM (highest dose often 41.8 µM), for the others: at the highest dose activity change, negative = inhibition, actives largely listed as inhibitors. 340,000 compounds, 3.4% hits; active = well fitted inhibition curve with a large enough effect; inconclusive = small, poorly fitted or top-dose-only effect, or another doubt; inactive = no such curve, though single readings can be large or run the other way; also: potency is read from the fitted curve at half-maximal effect
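Cells (1,000/well) were plated 4 h before compound, then infected with HCVcc-Cre virus (~0.5 moi). After 44 h further culture, infection was read as luciferase luminescence following a 15 min substrate incubation at room temperature.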
Vaccinia Venus: qHTS for Stage-Specific Inhibitors of Vaccinia Orthopoxvirus: Venus Reporter Primary qHTS. Vaccinia virus Venus reporter expression, fluorescence. Potency, µM (highest dose often 36.5 µM), without a hit: at the top dose activity change, negative = inhibition, hits mostly inhibitors. 330,000 compounds, 0.46% hits. AID 720580, 2013; calls by dose curve; tested in A549 cells; also: potency is read from the fitted curve at half-maximal effect; nearly all actives have a fitted effect of over 30% in size
HCMV antiviral: qHTS Assay for inhibitors of the human cytomegalovirus (HCMV) | HFF cells, HCMV-luciferase reporter, 72 h; active compounds read low | activity change, negative = inhibition, % at 57.5 µM | 410,000 compounds, 4.5% hits | AID 1259415, 2018; in the data active = activity change below about -60%; inconclusive = no clear call, values can overlap the other calls; inactive = above about -39%
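After 16 h attachment at 37C, HFF cells received test compound and HCMV-luciferase (1 PFU/cell); reporter luminescence read 72 h later, data normalized against buffer-only and known inhibitor Salinomycin.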
Active calls of the source: *; i = inactive; ? = inconclusive; . = no result given; + = active, no number; [ ] = another dose, or the depositor's remark. Hits are enriched below; roughly 7.3% of the tested compounds scored in any of these assays. % is scaled to controls: 0 for no effect and ±100 for the full control effect.

SMILES | FMDV inh | Vaccinia mCherry | HCV inh | Vaccinia Venus | HCMV antiviral
CCOc1ccc(Cl)cc1/C=N/O | . | i | ? | -13% | 12
COc1cc(=O)n2c(c1C(=O)N(C)Cc1nonc1C)CCN(Cc1cc(C)c(C)cc1C)CC2 | -14% | -2% | . | -23% | .
CCN(CC)C(=O)Cn1c(=O)n(-c2ccc(OC)cc2OC)c(=O)c2c(C)c(C(=O)N(CC)CC)sc21 | -14% | -9% | . | -9% | 19
CCn1nc(-c2ccccc2)c(-c2ccccc2)c(C(=O)Nc2nc(C)c(C(=O)N(C)C)s2)c1=O | -10% | -4% | . | -13% | 11
Cc1cc2n(n1)CCC(=O)N2Cc1ccc(C(=O)Nc2cccc(C(F)(F)F)c2)cc1 | -26% | -10% | . | -18% | -29
COc1cccc(NC(=O)C(=O)NCCCn2ccnc2)c1 | 45% | 9% | 14% | 10% | -64*
Cc1nc([N+](=O)[O-])c(Sc2nc3ccccc3n2C)n1Cc1ccccc1 | 25µM* | -17% | 13µM* | -13% | 50
COc1ccc(-n2cc(CNC3CCN(C)CC3)c(-c3cccc(F)c3)n2)cc1 | 6% | ? | 11µM* | ? | -39
COc1cc(OC)cc(C(=O)NNC(=O)C2CSC3(C)CCC(=O)N23)c1 (stereo unspecified) | -11% | . | -2% | . | -18
COC(=O)c1ccccc1NC(=S)N(Cc1ccc2c(c1)OCO2)Cc1cc2ccc(C)cc2[nH]c1=O | -14% | -22% | ? | -24% | ?
O=C(c1ccco1)N1CCN(c2nc(C3CC3)nc3sc4c(c23)CCCC4)CC1 | ? | -29% | ? | -17% | .
O=C(Nc1ccccc1)Nc1cc(OCC(F)(F)F)cc(OCC(F)(F)F)c1 | -20% | ? | 6.3µM* | ? | -100*
Cn1ccsc1=NC(=O)c1ccc(Cl)c([N+](=O)[O-])c1 | 45% | . | -9% | . | 40
CSC1=NC(C)(C)C=C(/C=C/c2c(Cl)cccc2Cl)N1 | -7% | -13% | -27% | -20% | 20
COc1cc(C#Cc2c(-c3cncn3C)n(C)c3ccc(-c4ccc5[nH]ccc5c4)cc23)cc(OC)c1 | 18% | -24% | ? | -24% | 23
COc1ccc(C(CC(=O)Nc2cccc(C)c2C)N2Cc3ccccc3C2=O)cc1 (stereo unspecified) | 39% | -15% | . | -13% | -36
OC(Br)C(O)C(O)N1CCCc2ccccc21 (stereo unspecified) | . | -28% | . | -26% | .
CCOc1cc(NC(=O)c2ccccn2)c(OCC)cc1NC(=O)c1ccccc1 | -2% | i | -4% | 1% | -64*
Cc1ccc(NC(=O)C2CCCN(c3nnc(C)c4c(C)n(-c5ccccc5)nc34)C2)c(Cl)c1 (stereo unspecified) | -10% | -24% | . | -25% | ?
Clc1ccc(C(c2ccc(Cl)cc2)C(Cl)(Cl)Cl)cc1 | 3.5µM* | -17% | . | -21% | .
Cc1ccccc1NC1=C/C(=N\S(=O)(=O)c2ccc(C(=O)O)cc2)c2ccccc2C1=O | ? | 32µM* | ? | ? | 29
O=C(NCc1ccccc1Cl)c1ccc(NC(=O)N2CCSc3ccccc32)cc1 | -2% | -5% | . | -11% | -19
COc1cc(OC)c2nc(-c3cc4c(c(OC)c3)OCCN(Cc3cn(C)nc3C)C4)cc(C)c2c1 | -12% | -16% | . | -4% | .
COc1ccccc1C(=O)Nc1nnc(-c2ccc3c(c2)CCCC3)o1 | 55% | -4% | -8% | -3% | -76*
Cc1ccccc1COn1nnc2ccc(S(=O)(=O)N3CCOCC3)cc21 | ? | 4.5µM* | 6% | 7.9µM* | -19
SMILES | FMDV inh | Vaccinia mCherry | HCV inh | Vaccinia Venus | HCMV antiviral
Cc1ccc(CN2CC(N3CCC[C@@H]3C)CS2(=O)=O)cc1 (stereo partly specified) | . | . | . | . | 1
Cc1ccc(C)c(N2CCN(c3ncnc4c3nc3n4CCCC3)CC2)c1 | ? | -13% | . | -5% | 48
COc1cc(C(=O)Nc2ccc(Cl)c(C(F)(F)F)c2)cc(OC)c1OC | ? | ? | 14µM* | ? | -7
O=C(Nc1ccccc1N1CCN(C(=O)c2ccccc2)CC1)c1cc(Br)ccc1Cl | -16% | . | ? | . | 10
CCOc1ccc(-n2c(C)c(C(C)=O)c3cc(O)ccc32)cc1 | -7% | . | 8% | . | -62*
CCc1ccccc1NC(=O)c1ccc2nc(C(C)C)oc2c1 | ? | ? | . | -24% | 2
CCOC(=O)C1=CCN(S(=O)(=O)c2ccc(Br)cc2)C1c1cccc(Br)c1 (stereo unspecified) | . | . | . | . | -22
COC1/C=C/C=C(\C)Cc2cc(O)c(Cl)c(c2)N(C)C(=O)CC(OC(=O)C(C)C)C2(C)OC2C(C)C2CC1(O)NC(=O)O2 (stereo unspecified) | 0% | -3% | 16% | ? | -91*
Cc1sc2cc3c(c(C(=O)c4ccccc4)[n+]2c1C)-c1cccc2cccc-3c12 | 14µM* | -24% | 10µM* | -6% | -100*
CCOc1ccc(NC(=O)c2cc3ccccc3cc2OC)cc1 | 69% | -22% | 10µM* | ? | 163
CC(C)c1cccc(-c2nc3c(NC4CCC(O)CC4)nccc3[nH]2)c1 (stereo unspecified) | . | . | . | . | -6
Cc1ccc(CNC(=O)C(=O)NCCCn2ccnc2)cc1 | -9% | -13% | 23% | -4% | -67*
COc1cc(S(=O)(=O)NCc2ccncc2)c(OC)cc1Cl | 42% | -3% | ? | -8% | -79*
O=C(NCc1cccc(Cl)c1)c1ccc2ccccc2n1 | 22% | 0% | ? | -11% | -30
O=[N+]([O-])/C=C/c1cn(Cc2ccc(Cl)cc2)c2ccccc12 | 35µM* | i | ? | ? | -39
COc1ccc(-n2c(=O)c3c4c(sc3n(Cc3ccc(C)cc3C)c2=O)CCC4)c(OC)c1 | -14% | -13% | . | -11% | 2
CCOC(=O)N1CCC(N(CCN(C)C)C(=S)Nc2ccc(Oc3ccccc3)cc2)CC1 | -18% | -10% | 11µM* | -18% | ?
CC(=O)c1ccc(C(=O)N2CCC(CO)(Cc3cccc(C(F)(F)F)c3)CC2)cc1 | -30% | -8% | ? | -16% | -75*
Cc1ccc(NC(=O)COc2ccc(Br)cc2CO)cc1 | -7% | . | ? | . | 42
CCOc1ccc(CNC(=O)c2ccc(Sc3ccc(C)cc3)c(N)c2)cc1OC | ? | -27% | . | -29% | -62*
COc1ccc(-c2csc(NC(=O)CN3C(=O)C4CC=CCC4C3=O)n2)cc1 (stereo unspecified) | -18% | . | ? | . | -15
C/C(=N\NC(=O)c1cc(-c2cccs2)nc2ccccc12)c1ccccn1 | ? | . | 0.56µM* | . | -101*
CCn1c(=O)c2cc(C(=O)NCCCN3CCC(C)CC3)sc2c2ccccc21 | -7% | -24% | . | -22% | -76*
N#CC1(NC(=O)CSc2nc3ccc([N+](=O)[O-])cc3s2)CCCCC1 | ? | -7% | ? | -6% | -81*
Cc1cc(N(C)C)cc(C)c1/C=C/c1ccnc2ccccc12 | . | -17% | . | -23% | .
